Inconclusive results are not listed. The source made the active and inactive calls. How the source made its calls: active means hit-call score of the fitted dose curve at least 0.9, where 1 is the maximum; inconclusive means response in the unintended direction; inactive means score below 0.9.
The molecules below were run against Peroxisome proliferator-activated receptor gamma (Homo sapiens) (UniProt P37231) (assay: NVS_NR_hPPARg: NovaScreen (NVS) Nuclear Receptor Binding Assay for human Peroxisome Proliferator-activated Receptor gamma (PPARg) (AID 2283370)).
Sequence of Peroxisome proliferator-activated receptor gamma (Homo sapiens) (P37231 whole entry, looked up): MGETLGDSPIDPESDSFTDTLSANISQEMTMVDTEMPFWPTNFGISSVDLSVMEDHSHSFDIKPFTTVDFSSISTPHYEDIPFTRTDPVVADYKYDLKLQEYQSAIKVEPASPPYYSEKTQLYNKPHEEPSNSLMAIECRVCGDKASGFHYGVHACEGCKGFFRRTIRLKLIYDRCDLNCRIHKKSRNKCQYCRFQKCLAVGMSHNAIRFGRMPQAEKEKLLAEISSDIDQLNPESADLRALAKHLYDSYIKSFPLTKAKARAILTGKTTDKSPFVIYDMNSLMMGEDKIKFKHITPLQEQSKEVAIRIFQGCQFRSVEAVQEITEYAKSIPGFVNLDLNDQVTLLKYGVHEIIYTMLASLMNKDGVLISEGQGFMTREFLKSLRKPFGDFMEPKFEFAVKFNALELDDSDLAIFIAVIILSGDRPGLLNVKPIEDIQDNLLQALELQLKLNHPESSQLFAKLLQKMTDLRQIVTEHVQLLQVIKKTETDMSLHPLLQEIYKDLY
Experimental: NVS_NR_hPPARg is a biochemical, single-readout assay that uses extracted gene-proteins in a cell-free assay. Measurements were taken 2 hours after chemical dosing in a 384-well plate.NVS_NR_hPPARg is one of one assay component(s) measured or calculated from the NVS_NR_hPPARg assay. It is designed to make measurements of fluorescent polarization, a form of binding reporter, as detected with fluorescence polarization signals by Fluorescence Polarization technology.Data from the assay component NVS_NR_hPPARg was analyzed into 1 assay endpoint. This assay endpoint, NVS_NR_hPPARg, was analyzed in the positive analysis fitting direction relative to DMSO as the negative control and baseline of activity. Using a type of binding reporter, loss-of-signal activity can be used to understand changes in the binding as they relate to the gene PPARG. Furthermore, this assay endpoint can be referred to as a primary readout, because the performed assay has only produced 1 assay endpoint. To generalize the intended target to other relatable targets, this assay endpoint is annotated to the nuclear receptor intended target family, where the subfamily is non-steroidal.
Binding assays used specific radioligands (tritiated, iodinated) with non-radioactive competitive displacement ligands in agonist or antagonist protocols (as indicated) and various reference compounds and inhibitors to titrate specific binding to receptors and transporters. Most enzyme assays (CYPs, kinases, phosphatases, proteases, HDACs) used recombinant protein and specific substrates (fluorescence mostly, some colorimetric and radioactive) and inhibitors, followed by a biochemical separation of substrate and product. All assays for the biochemical HTS were initially run in duplicate at a single concentration (10 uM for CYP450 assays and 25 uM for all others). […] Each assay was run with positive and negative controls, and concurrent controls on every plate. The follow-up (secondary) screen tested active chemical-pairs in concentration series, as well as a few additional assays not tested in the primary screen, some selected negative inactives, and several cases re-run in the concentration series for confirmatory purposes.

| SMILES | outcome | AC50 |
| --- | --- | --- |
| N#Cc1c(Cl)cccc1Cl | inactive | – |
| CCCCC(O)(Cn1cncn1)c1ccc(Cl)cc1Cl (centres undefined) | inactive | – |
| N#Cc1c[nH]cc1-c1cccc2c1OC(F)(F)O2 | inactive | – |
| CCN(CC)c1nc(C)cc(OP(=S)(OC)OC)n1 | inactive | – |
| CCSC(=O)N1CCCCCC1 | inactive | – |
| CC(C)NC(=O)N1CC(=O)N(c2cc(Cl)cc(Cl)c2)C1=O | inactive | – |
| CCOC(=O)C(C)OC(=O)c1cc(Oc2ccc(C(F)(F)F)cc2Cl)ccc1[N+](=O)[O-] (centres undefined) | inactive | – |
| Cc1cc(C)nc(Nc2ccccc2)n1 | inactive | – |
| CC(C)=CC1C(C(=O)OCc2coc(Cc3ccccc3)c2)C1(C)C (centres undefined) | – | 2.9 µM (active) |
| CCCC(=NOCC)C1=C(O)CC(CC(C)SCC)CC1=O (centres undefined) | inactive | – |
| O=C1C2CC=CCC2C(=O)N1SC(Cl)(Cl)Cl (centres undefined) | inactive | – |
| Nc1c(Cl)c(F)nc(OCC(=O)O)c1Cl | inactive | – |
| COP(=S)(OC)Oc1ccc([N+](=O)[O-])c(C)c1 | – | 3.38 µM (active) |
| CCNP(=S)(OC)O/C(C)=C/C(=O)OC(C)C (centres undefined) | inactive | – |
| CCCCC(C#N)(Cn1cncn1)c1ccc(Cl)cc1 (centres undefined) | inactive | – |
| CC(C)(C)C(=O)C(Oc1ccc(Cl)cc1)n1cncn1 (centres undefined) | inactive | – |
| COCC(C)N(C(=O)CCl)c1c(C)csc1C (centres undefined) | inactive | – |
| COCC(=O)N(c1c(C)cccc1C)C(C)C(=O)OC (centres undefined) | inactive | – |
| Cc1c(COC(=O)[C@@H]2[C@H](/C=C(\Cl)C(F)(F)F)C2(C)C)cccc1-c1ccccc1 | inactive | – |
